Test [1] concerns the target Bile acid receptor (Homo sapiens) (UniProt Q96RI1). Description: ATG_IR1_CIS: Attagene CIS-FACTORIAL HepG2 Assay for human Nuclear Receptor Subfamily 1 Group H Member 4 (NR1H4), IR1 submotif (AID 2282946). To be noted: IR1 reporter transcription, actives raise or lower the signal. The essentials: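 Cells (human HepG2) carry transiently transfected cis-promoter reporter transcription units. Compounds are incubated 24 h, total RNA is reverse-transcribed and amplified, and labelled fragments are resolved by capillary electrophoresis. Curves use DMSO as baseline.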

Test [2] is described as follows: ATG_GRE_CIS: Attagene CIS-FACTORIAL HepG2 Assay for human Glucocorticoid Response Elements (GRE) (AID 2282947). To be noted: HepG2 GRE cis-reporter, Attagene multiplex mRNA; actives raise or lower the signal. The essentials:
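Assay uses human hepatoma HepG2 cells transfected with cis-promoter reporter units, exposed 24 h. mRNA from reporters detected by RT-PCR plus capillary electrophoresis; DMSO serves as negative control and baseline.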

Test [3] is described as follows: ATG_ISRE_CIS: Attagene CIS-FACTORIAL HepG2 Assay for human Interferon Regulatory Factor 1 (IRF1) binding to an Interferon-Stimulated Response Element (ISRE) (AID 2282948). The conditions noted are these: HepG2 ISRE cis-reporter (Attagene), mRNA transcription readout; actives raise or lower the signal. The essentials:
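Quantitation relies on labelled RT-PCR fragments separated by capillary electrophoresis. Human HepG2 cells bearing cis-promoter reporter constructs were treated 24 h; DMSO served as baseline for bidirectional fitting.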

A short description of test [4]: ATG_M_32_CIS: Attagene CIS-FACTORIAL HepG2 Assay for M32 Transcription Factor (Internal Marker) (AID 2282949).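 Also: background control marker of the multiplexed CIS panel rather than a real target.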 The conditions noted are these: HepG2 Attagene cis-factorial M32 reporter, mRNA; actives raise or lower the signal. The essentials: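 Internal background marker read-out: RT-PCR/capillary electrophoresis fluorescence of reporter transcripts from transiently transfected HepG2 cells after 24 h chemical exposure. Activity fitted bidirectionally relative to DMSO negative control.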

Test [5] in a line: ATG_M_06_CIS: Attagene CIS-FACTORIAL HepG2 Assay for M06 Transcription Factor (Internal Marker) (AID 2282950). The conditions noted are these: HepG2 Attagene CIS-FACTORIAL M06 internal marker reporter; actives raise or lower the signal. The essentials:
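Cells (HepG2, transiently carrying cis-driven reporter units) receive chemical for 24 h before RNA isolation. Reporter cDNA is PCR-amplified, FAM-labelled by primer extension, HpaI-digested and sized on a capillary analyser.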

Test [6] concerns the target Hypoxia-inducible factor 1-alpha (Homo sapiens) (UniProt Q16665). Kind of test: ATG_HIF1a_CIS: Attagene CIS-FACTORIAL HepG2 Assay for human Hypoxia Inducible Factor 1 (HIF1A) (AID 2282951). To be noted: HepG2 Attagene cis-factorial HIF1a reporter transcription; actives raise or lower the signal. The gist of the method: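 Measures endogenous transcription-factor activity through cis-regulated reporter mRNA in HepG2. Cells dosed 24 h; transcripts quantified by RT-PCR with 6-FAM-labelled products separated by capillary electrophoresis; DMSO serves as negative control.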

In test [7] the target is Hepatocyte nuclear factor 6 (Homo sapiens) (UniProt Q9UBC0). Kind of test: ATG_HNF6_CIS: Attagene CIS-FACTORIAL HepG2 Assay for human Hepatocyte Nuclear Factor 6 (HNF6) (AID 2282952). The conditions noted are these: HepG2 Attagene cis-factorial HNF6 reporter transcription; actives raise or lower the signal. The essentials:
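Transiently transfected HepG2 cells expressing cis-regulated reporter transcription units were exposed to chemical for 24 h in a 24-well format. Reporter transcript abundance was determined by fluorescence capillary electrophoresis.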

Test [8] deals with Heat shock factor protein 1 (Homo sapiens) (UniProt Q00613). Description: ATG_HSE_CIS: Attagene CIS-FACTORIAL HepG2 Assay for human Heat Shock Transcription Factor 1 (HSE) (AID 2282953). To be noted: HepG2 HSE cis-reporter, Attagene RNA transcription; actives raise or lower the signal. The gist of the method:
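Liver-derived HepG2 cells carry transiently introduced multiple reporter units governed by cis promoters. Reporter RNA measured 24 h post-dose through reverse transcription, PCR amplification, fluorescent labelling and capillary electrophoresis, normalised to DMSO.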

Test [9] can be described thus: ATG_MRE_CIS: Attagene CIS-FACTORIAL HepG2 Assay for human Metal Responsive Element (MRE) (AID 2282954). The conditions noted are these: HepG2 MRE cis-reporter transcription, Attagene multiplex; actives raise or lower the signal. The gist of the method: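 After a 24 h chemical exposure, transiently transfected HepG2 cells yield RNA whose reporter sequences are amplified, FAM-labelled and sized by capillary electrophoresis. Curves are fitted bidirectionally relative to DMSO.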

The nature of test [10]: ATG_PBREM_CIS: Attagene CIS-FACTORIAL HepG2 Assay for human Phenobarbital-responsive Enhancer Module (PBREM) (AID 2282955). To be noted: HepG2 PBREM cis-reporter, Attagene multiplexed transcription; actives raise or lower the signal. The essentials: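 Fluorescence of labelled reporter cDNA fragments, resolved by capillary electrophoresis, gives mRNA induction in transfected HepG2 cells treated for 24 h; DMSO serves as negative control and baseline.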

In test [11] the target is Paired box protein Pax-6 (Homo sapiens) (UniProt P26367). Description: ATG_Pax6_CIS: Attagene CIS-FACTORIAL HepG2 Assay for human Paired Box 6 (PAX6) (AID 2282956). To be noted: HepG2 CIS-FACTORIAL PAX6 reporter transcription, RNA readout; actives raise or lower the signal. The essentials:
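After twenty-four hours of chemical exposure, transfected HepG2 cells are harvested for RNA. Cis-promoter reporter transcripts are amplified, fluorescently labelled and sized by capillary electrophoresis, with gain and loss of signal scored against DMSO.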

The nature of test [12]: ATG_PXRE_CIS: Attagene CIS-FACTORIAL HepG2 Assay for human Pregnane X Receptor Element (PXRE) (AID 2282957). To be noted: HepG2 Attagene CIS-FACTORIAL PXRE reporter, mRNA; actives raise or lower the signal. The gist of the method:
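Cis-element reporter mRNA in human hepatoma HepG2 cells is measured 24 h post-dosing by RT-PCR, primer-extension labeling and capillary electrophoresis; gain or loss of signal is fitted relative to DMSO.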

Test [13] in a line: ATG_Sox_CIS: Attagene CIS-FACTORIAL HepG2 Assay for human SRY-box transcription factor (SOX) (AID 2282960). To be noted: HepG2 Attagene cis-factorial SOX reporter, mRNA; actives raise or lower the signal. The gist of the method:
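Transient MRTU transfection of HepG2; 24 h compound incubation; TriZol RNA, oligo(dT) RT, PCR, 6-FAM primer extension, HpaI cut, CE. Bidirectional fit, DMSO = baseline.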

For test [14], the target named is Transcription factor Sp1 (Homo sapiens) (UniProt P08047). Kind of test: ATG_Sp1_CIS: Attagene CIS-FACTORIAL HepG2 Assay for human Specificity Protein 1 (Sp1) (AID 2282961). The conditions noted are these: HepG2 Sp1 cis-reporter transcription, actives raise or lower the signal. The gist of the method:
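Endogenous Sp1 activity was gauged in human liver HepG2 cells bearing transfected reporter units under a cis-regulating promoter. After 24 h dosing, reporter mRNA was quantified by RT-PCR with capillary electrophoresis, and activity fitted bidirectionally versus DMSO.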

Test [15] in a line: ATG_SREBP_CIS: Attagene CIS-FACTORIAL HepG2 Assay for human Sterol Regulatory Element Binding (SREBP) (AID 2282962). To be noted: HepG2 Attagene cis-factorial SREBP reporter, mRNA; actives raise or lower the signal. The gist of the method:
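Twenty-four hours after chemical dosing of transfected HepG2 cultures, reporter RNA was converted to cDNA, amplified, end-labelled with 6-FAM and resolved by capillary electrophoresis. Responses were fitted relative to DMSO.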

For test [16], the target named is Signal transducer and activator of transcription 3 (Homo sapiens) (UniProt P40763). Kind of test: ATG_STAT3_CIS: Attagene CIS-FACTORIAL HepG2 Assay for human Signal Transducer and Activator of Transcription 3 (STAT3) (AID 2282963). To be noted: HepG2, Attagene cis-factorial STAT3 reporter transcription; actives raise or lower the signal. The gist of the method: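 After a 24 h compound incubation, total RNA from MRTU-transfected HepG2 cells was converted to cDNA and reporter sequences PCR-amplified, labelled and profiled by capillary electrophoresis. Gain and loss of signal were referenced to DMSO.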

A short description of test [17]: ATG_TA_CIS: Attagene CIS-FACTORIAL HepG2 Assay for human TA Basal Promoter (AID 2282964). To be noted: HepG2 Attagene CIS-factorial TA basal promoter reporter; actives raise or lower the signal. The essentials: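 Background internal-marker endpoint from a 52-component HepG2 cis-reporter panel. Cells treated 24 h; reporter transcripts quantified via RT-PCR and CE fluorescence against DMSO baseline.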

Test [18] in a line: ATG_TCF_b_cat_CIS: Attagene CIS-FACTORIAL HepG2 Assay for human T-Cell-Factor with beta-catenin (TCF/b-cat) (AID 2282965). The conditions noted are these: HepG2 TCF/beta-catenin cis-reporter transcription, actives raise or lower the signal. The essentials: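 Endogenous transcription factor activity is captured through cis-promoter reporter constructs transiently introduced into human HepG2 liver cells. Induced reporter mRNA is measured after 24 h and fitted bidirectionally relative to DMSO.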

Test [19] can be described thus: ATG_PPRE_CIS: Attagene CIS-FACTORIAL HepG2 Assay for human Peroxisome Proliferator-activated Response Element (PPRE) (AID 2282958). To be noted: HepG2 PPRE cis-element reporter, Attagene transcription factor profiling; actives raise or lower the signal. The gist of the method: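 Cells are first transfected transiently with the multiplexed reporter library, then dosed for 24 h. Total RNA is reverse-transcribed, amplified, fluorescently end-labeled and HpaI-cut before capillary electrophoresis; activity is fitted bidirectionally against DMSO controls.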

Test [20] in a line: ATG_RORE_CIS: Attagene CIS-FACTORIAL HepG2 Assay for human RAR-related Orphan Receptor Element (RORE) (AID 2282959). The conditions noted are these: HepG2 Attagene cis-factorial RORE reporter, mRNA; actives raise or lower the signal. The essentials:
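Cells were HepG2 carrying transfected cis-regulated reporter constructs, dosed for 24 hours. Total RNA was reverse-transcribed and reporter cDNA amplified, fluorescently labeled and sized by capillary electrophoresis. Activity was fitted bidirectionally relative to DMSO.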

Molecules are shown by their SMILES. The source made the active and inactive calls. The calls were made as follows: active = hit-call score of the fitted dose curve at least 0.9, where 1 is the maximum; inactive = score below 0.9.

Sequence of Paired box protein Pax-6 (Homo sapiens) (P26367 whole entry, looked up): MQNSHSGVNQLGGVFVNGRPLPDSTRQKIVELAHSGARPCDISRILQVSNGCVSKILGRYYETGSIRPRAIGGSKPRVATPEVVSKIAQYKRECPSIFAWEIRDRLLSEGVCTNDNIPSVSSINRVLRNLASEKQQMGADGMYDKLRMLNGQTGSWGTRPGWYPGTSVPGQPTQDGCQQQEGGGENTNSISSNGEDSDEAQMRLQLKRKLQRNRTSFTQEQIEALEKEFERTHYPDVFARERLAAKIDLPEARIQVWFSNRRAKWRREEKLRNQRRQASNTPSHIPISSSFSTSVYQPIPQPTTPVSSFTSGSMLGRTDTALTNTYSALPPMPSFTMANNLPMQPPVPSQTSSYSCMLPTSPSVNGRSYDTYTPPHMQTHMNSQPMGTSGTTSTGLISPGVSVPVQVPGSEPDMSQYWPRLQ
Sequence of Heat shock factor protein 1 (Homo sapiens) (Q00613 whole entry, looked up): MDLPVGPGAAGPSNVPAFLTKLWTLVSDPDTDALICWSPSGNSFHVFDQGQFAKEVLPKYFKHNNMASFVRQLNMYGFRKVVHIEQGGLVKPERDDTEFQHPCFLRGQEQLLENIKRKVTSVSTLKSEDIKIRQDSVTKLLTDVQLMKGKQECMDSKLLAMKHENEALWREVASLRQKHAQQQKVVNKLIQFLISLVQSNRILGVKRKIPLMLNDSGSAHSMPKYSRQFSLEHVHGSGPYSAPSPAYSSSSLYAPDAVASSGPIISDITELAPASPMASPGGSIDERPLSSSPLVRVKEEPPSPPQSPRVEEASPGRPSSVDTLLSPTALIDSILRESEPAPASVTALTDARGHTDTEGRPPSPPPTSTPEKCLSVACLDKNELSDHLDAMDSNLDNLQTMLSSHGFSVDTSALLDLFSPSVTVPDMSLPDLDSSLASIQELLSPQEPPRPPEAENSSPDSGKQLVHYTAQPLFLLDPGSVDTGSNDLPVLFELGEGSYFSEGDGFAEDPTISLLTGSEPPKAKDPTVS
Sequence of Transcription factor Sp1 (Homo sapiens) (P08047 whole entry, looked up): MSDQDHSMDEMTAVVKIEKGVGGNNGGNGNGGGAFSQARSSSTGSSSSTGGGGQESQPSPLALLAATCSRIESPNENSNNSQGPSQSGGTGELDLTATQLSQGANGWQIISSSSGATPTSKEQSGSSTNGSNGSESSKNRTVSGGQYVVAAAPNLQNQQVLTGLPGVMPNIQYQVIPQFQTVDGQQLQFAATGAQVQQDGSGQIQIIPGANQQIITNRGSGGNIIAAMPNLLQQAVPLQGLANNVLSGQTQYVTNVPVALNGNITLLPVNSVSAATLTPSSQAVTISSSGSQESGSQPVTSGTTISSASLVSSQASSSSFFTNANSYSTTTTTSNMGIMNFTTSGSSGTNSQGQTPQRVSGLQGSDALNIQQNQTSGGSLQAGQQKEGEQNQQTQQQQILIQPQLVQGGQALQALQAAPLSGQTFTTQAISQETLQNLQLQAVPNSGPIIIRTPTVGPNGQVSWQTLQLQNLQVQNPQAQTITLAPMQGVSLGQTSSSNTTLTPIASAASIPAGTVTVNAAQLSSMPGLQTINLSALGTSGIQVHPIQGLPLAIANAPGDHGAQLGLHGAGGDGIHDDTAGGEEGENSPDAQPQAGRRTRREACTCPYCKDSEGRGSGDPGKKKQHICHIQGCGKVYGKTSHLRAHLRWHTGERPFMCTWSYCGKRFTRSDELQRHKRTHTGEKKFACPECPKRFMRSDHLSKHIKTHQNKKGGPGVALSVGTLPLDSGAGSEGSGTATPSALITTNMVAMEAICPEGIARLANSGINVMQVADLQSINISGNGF
Sequence of Hypoxia-inducible factor 1-alpha (Homo sapiens) (Q16665 whole entry, looked up): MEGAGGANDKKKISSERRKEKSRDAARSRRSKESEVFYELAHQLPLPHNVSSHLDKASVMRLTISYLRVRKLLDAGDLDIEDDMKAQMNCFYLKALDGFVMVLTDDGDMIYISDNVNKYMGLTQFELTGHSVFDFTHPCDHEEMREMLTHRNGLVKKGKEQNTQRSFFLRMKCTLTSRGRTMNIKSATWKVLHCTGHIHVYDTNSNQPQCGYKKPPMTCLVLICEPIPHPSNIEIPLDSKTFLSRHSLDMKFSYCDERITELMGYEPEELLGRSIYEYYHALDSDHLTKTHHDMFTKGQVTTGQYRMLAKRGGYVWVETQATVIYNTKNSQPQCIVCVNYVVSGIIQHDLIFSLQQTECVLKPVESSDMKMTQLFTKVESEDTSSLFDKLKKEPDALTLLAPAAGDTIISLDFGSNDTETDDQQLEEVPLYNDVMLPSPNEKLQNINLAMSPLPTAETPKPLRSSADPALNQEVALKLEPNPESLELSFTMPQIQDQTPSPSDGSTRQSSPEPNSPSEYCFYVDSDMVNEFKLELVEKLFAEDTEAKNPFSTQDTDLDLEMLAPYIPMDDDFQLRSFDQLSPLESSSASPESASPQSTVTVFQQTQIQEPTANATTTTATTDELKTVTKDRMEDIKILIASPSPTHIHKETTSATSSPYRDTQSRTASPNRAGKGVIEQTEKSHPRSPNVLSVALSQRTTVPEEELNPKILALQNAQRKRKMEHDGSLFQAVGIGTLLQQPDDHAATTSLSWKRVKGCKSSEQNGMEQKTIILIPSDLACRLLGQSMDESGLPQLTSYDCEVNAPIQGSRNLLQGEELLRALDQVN
Sequence of Hepatocyte nuclear factor 6 (Homo sapiens) (Q9UBC0 whole entry, looked up): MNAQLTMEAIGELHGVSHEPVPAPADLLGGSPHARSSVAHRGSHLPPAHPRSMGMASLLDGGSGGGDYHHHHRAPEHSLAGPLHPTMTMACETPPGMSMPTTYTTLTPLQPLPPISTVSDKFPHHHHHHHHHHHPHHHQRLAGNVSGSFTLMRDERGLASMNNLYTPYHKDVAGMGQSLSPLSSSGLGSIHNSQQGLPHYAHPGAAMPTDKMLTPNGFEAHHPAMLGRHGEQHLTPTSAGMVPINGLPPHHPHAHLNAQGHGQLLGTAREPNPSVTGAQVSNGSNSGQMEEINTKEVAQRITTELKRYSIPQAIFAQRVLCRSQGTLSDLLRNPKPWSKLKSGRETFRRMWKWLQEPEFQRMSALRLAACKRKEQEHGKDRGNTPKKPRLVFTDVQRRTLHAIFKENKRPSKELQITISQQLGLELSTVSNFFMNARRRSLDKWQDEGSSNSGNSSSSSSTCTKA
Sequence of Bile acid receptor (Homo sapiens) (Q96RI1 whole entry, looked up, the tested form may be a part): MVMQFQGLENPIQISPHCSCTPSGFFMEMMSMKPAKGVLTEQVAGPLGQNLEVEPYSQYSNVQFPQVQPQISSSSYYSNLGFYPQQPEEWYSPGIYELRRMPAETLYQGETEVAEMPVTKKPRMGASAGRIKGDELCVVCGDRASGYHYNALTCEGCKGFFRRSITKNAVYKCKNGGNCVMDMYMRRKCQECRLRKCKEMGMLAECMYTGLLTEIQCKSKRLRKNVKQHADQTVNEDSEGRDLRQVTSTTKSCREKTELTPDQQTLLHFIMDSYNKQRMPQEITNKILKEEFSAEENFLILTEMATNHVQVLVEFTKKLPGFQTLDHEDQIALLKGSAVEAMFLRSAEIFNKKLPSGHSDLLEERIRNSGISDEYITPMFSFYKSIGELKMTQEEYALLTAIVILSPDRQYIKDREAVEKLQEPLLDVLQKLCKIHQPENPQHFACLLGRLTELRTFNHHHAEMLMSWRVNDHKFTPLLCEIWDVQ
Sequence of Signal transducer and activator of transcription 3 (Homo sapiens) (P40763 whole entry, looked up): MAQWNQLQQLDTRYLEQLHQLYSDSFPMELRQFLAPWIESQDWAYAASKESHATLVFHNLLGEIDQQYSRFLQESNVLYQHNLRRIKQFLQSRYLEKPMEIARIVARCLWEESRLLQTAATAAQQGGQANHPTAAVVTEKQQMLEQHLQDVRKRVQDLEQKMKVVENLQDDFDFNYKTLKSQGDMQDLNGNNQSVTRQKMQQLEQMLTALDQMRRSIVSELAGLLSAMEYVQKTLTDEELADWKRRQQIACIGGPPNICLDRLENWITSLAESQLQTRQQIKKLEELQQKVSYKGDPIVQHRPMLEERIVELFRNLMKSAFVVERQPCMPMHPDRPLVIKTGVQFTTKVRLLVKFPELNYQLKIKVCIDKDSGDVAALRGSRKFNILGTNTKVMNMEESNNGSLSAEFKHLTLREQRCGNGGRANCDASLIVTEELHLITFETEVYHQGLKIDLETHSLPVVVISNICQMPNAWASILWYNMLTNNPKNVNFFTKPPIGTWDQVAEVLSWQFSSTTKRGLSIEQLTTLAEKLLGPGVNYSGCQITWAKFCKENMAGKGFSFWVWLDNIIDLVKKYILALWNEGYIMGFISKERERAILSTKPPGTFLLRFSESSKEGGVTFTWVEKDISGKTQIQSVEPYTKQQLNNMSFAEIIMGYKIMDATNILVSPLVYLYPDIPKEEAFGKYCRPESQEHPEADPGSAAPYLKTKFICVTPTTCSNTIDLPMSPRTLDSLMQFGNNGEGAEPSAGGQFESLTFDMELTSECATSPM

For orientation: AC50 means the concentration giving half of the maximal activity seen. With `Cc1ncc([N+](=O)[O-])n1C`, the call in test [1], in test [2], in test [3], in test [4], in test [5] and in test [6] was inactive. Also, the outcome in [7], in test [8], in test [9], in test [10], in [11] and in test [13] was inactive. The result in test [14], in [15], in test [16], in [17] and in [18] was inactive. For the same compound, the AC50 in test [12] is 53.2 µM (active).
Regarding `CC1=CC(=O)NS(=O)(=O)O1`, the compound was called inactive in test [1], in test [2], in test [3], in test [4], in [5] and in test [6]. In addition, the compound was called inactive in test [7], in [8], in test [9], in [10], in test [11] and in test [19]. Besides, the outcome in test [20], in test [13], in test [14], in [15], in [17] and in test [18] was inactive. Moreover, the concentration at half-maximal activity (AC50) in [12] is 55.8 µM (active).
On to `C=CC(C)(O)CCC=C(C)CCC=C(C)C` (configuration not stated), for which the outcome in [1], in [4], in test [19] and in test [20] was inactive. Moreover, the AC50 in test [2] is 100 µM (active); in test [3], 170 µM (active); in [5], 166 µM (active); in test [6], 170 µM (active); in test [7], 158 µM (active); in [8] it was 163 µM (active). In addition, the AC50 was 136 µM (active) in test [9]; 134 µM (active) in [11]; 9.06 µM (active) in test [12]; 148 µM (active) in test [13]; 161 µM (active) in test [14]; 114 µM (active) in [15]. In [16], the half-maximal activity concentration (AC50) is 100 µM (active).
With `CSc1nnc(C(C)(C)C)c(=O)[nH]1`, the call in test [1], in [2], in test [3], in test [4], in test [5] and in test [6] was inactive. In addition, the result in test [7], in test [8], in test [9], in [11], in test [12] and in [19] was inactive. For the same compound, the call in [20], in [13], in test [15], in [16], in [17] and in test [18] was inactive.

For the origin of these results see PubChem BioAssay (EPA / NIEHS).
